Only some compounds are listed: those with a hit (about 5.4% of all), similar ones and a draw of the others.
VACV Venus inh – vaccinia inhibition (Venus reporter); Vaccinia virus Venus reporter expression, fluorescence; Potency, µM (top dose mostly 36.5 µM), hits mostly inhibitors; hit rate 0.46% among 330,000; AID 720580; calls by dose curve; tested in A549 cells; also: nearly all actives have a fitted effect of over 30% in size
MARV entry inh – Marburg virus entry inhibition; Marburg virus pseudotyped entry inhibition, cell reporter; Potency, µM (titrated, usually from 37.8 µM), usual class: inhibitors; hit rate 1.8% among 300,000; calls by dose curve; tested in HEK293 cells
Vaccinia mCherry – vaccinia inhibition (mCherry reporter); Potency, µM (doses to about 36.5 µM), most hits filed as inhibitors; AID 720579; hit rate 0.63% among 310,000; Vaccinia virus mCherry reporter infection, fluorescence; calls by dose curve; tested in A549 cells; also: nearly all actives have a fitted effect of over 35% in size
LASV entry inh – Lassa virus entry inhibition. Lassa virus pseudotype entry inhibition, cell reporter. Potency, µM (top dose mostly 37.9 µM), hits mostly inhibitors. hit rate 1.2% among 300,000. AID 540256; calls by dose curve; tested in HEK293 cells; also: nearly all actives have a fitted effect of over 50% in size
Sm TGR inh – blocks Schistosoma mansoni thioredoxin glutathione reductase; Q962Y6; purified TGR, DTNB reduction, TNB absorbance 405 nm; Potency, µM (titrated, usually from 114 µM), most hits filed as inhibitors; hit rate 3% among 360,000; AID 485364; active = well fitted inhibition curve with a large enough effect; inconclusive = small, poorly fitted or top-dose-only effect; inactive = no such curve, though single readings can be large or run the other way; also: nearly all actives have a fitted effect of over 60% in size
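First, TGR (20 nM dispensed) and NADPH were mixed with compound. Second, a 15 min room-temperature incubation followed. Third, further NADPH and then DTNB were added to start the reaction. Finally, TNB absorbance was monitored kinetically.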
FMDV inh – antivirals against foot and mouth disease virus. FMDV antiviral cell-based qHTS. Potency, µM (top dose mostly 57.9 µM), most hits filed as inhibitors. hit rate 1.2% among 410,000; calls by dose curve; tested in HEK293T cells; also: read-out not given here; nearly all actives have a fitted effect of over 45% in size
Of the large screens only hits and unclear results are named; the others gave an inactive call.

CC(=NCCN1CCOCC1)c1c(O)n(Cc2ccccc2)c(=O)[nH]c1=O	Sm TGR inh inconclusive (no result: VACV Venus inh, Vaccinia mCherry)
C/C(=N\Nc1cccc2ccccc12)c1c(O)n(Cc2ccccc2)c(=O)[nH]c1=O	MARV entry inh inconclusive, Sm TGR inh 12.6µM
CCOC(=O)C1=CN(CCNC(=O)OC(C)(C)C)C(=O)NC1c1ccccc1 (centres undefined)	none (no result: VACV Venus inh, Vaccinia mCherry, LASV entry inh, Sm TGR inh, FMDV inh)
CN(C)CCCN1C(=O)c2cccc3cccc(c23)C1=O	MARV entry inh inconclusive
CC(C)[C@H]1CN=C2N(CCNC(=O)CCC3CCCCC3)[C@H](Cc3ccc(O)cc3)CN21	Sm TGR inh 7.94µM (no result: MARV entry inh, LASV entry inh)
COC(=O)C1=C(C)N(Cc2ccco2)C(=O)NC1c1ccco1 (centres undefined)	none (no result: VACV Venus inh, Vaccinia mCherry, LASV entry inh, Sm TGR inh, FMDV inh)
Cc1oc(C)c2c(=O)ccc3c(c12)OC(N)=C(C#N)C3c1ccccc1 (centres undefined)	Sm TGR inh 28.2µM, FMDV inh inconclusive (no result: Vaccinia mCherry)
CCNc1ccccc1CP(=O)(c1ccccc1)c1ccccc1O (centres undefined)	Sm TGR inh 0.5µM
COc1ccc(S(=O)(=O)CCC(=O)NCCc2cccc(C)c2)cc1	none (no result: VACV Venus inh, Vaccinia mCherry)
CCOC(=O)[C@]12Cc3cc(C)ccc3[C@H]1N(C(C)C)C(=O)c1ccccc12	VACV Venus inh inconclusive, Vaccinia mCherry inconclusive, FMDV inh 10µM (no result: MARV entry inh, LASV entry inh, Sm TGR inh)
CC(C)Sc1nc(NCc2ccco2)c2c3c(sc2n1)COC(C)(C)C3	Sm TGR inh 22µM (no result: Vaccinia mCherry)
CN(C)c1cc2c(cc1NC(=O)c1ccc(F)cc1)n(C)c(=O)n2C	none
Cc1nc(NC(=O)c2ccccc2)sc1C1(C)CC(c2c(Cl)cccc2Cl)=NO1 (centres undefined)	Sm TGR inh 32µM (no result: MARV entry inh, LASV entry inh)
CCCC(=O)Nc1nnc(S(=O)(=O)N(C)Cc2ccco2)s1	Sm TGR inh 4.47µM
CCOc1cccc(C(=O)Nc2nc3c(s2)CC(C(C)(C)C)CC3)c1 (centres undefined)	MARV entry inh inconclusive
Cn1ncc(Cl)c1C(=O)N1CCN(c2cccc(Cl)c2)CC1	MARV entry inh inconclusive, LASV entry inh inconclusive
Cc1cccc(NC(=O)Nc2nnc(N(C)C3CCCCC3)s2)c1C	MARV entry inh inconclusive, LASV entry inh inconclusive
CCOC(=O)[C@]12Cc3cc(C)ccc3[C@H]1N(Cc1ccccc1)C(=O)c1ccccc12	FMDV inh inconclusive (no result: MARV entry inh, LASV entry inh, Sm TGR inh)
CC(=O)C1=C(C)OC(N)=C(C#N)C1c1cccc([N+](=O)[O-])c1 (centres undefined)	Sm TGR inh 14.1µM
COc1cc(CN2CCCC(C(=O)c3sccc3C)C2)cc(OC)c1O (centres undefined)	Vaccinia mCherry inconclusive, Sm TGR inh 15.8µM (no result: MARV entry inh, LASV entry inh)
Cc1ccc(C(=O)Nc2nnc(S(=O)(=O)N(C)Cc3ccco3)s2)cc1	none (no result: MARV entry inh)
Cc1oc(-c2cccc(Cl)c2)nc1CS(=O)(=O)CC(=O)NCc1ccccc1Cl	MARV entry inh inconclusive, Sm TGR inh inconclusive
COc1ccc2cc(C3C(C#N)=C(N)OC(C)=C3C(C)=O)c(Cl)nc2c1 (centres undefined)	none
O=C(CCC1CCCCC1)NCCN1C2=NC[C@H](Cc3ccc(O)cc3)N2C[C@H]1Cc1ccc(O)cc1	Vaccinia mCherry inconclusive, Sm TGR inh 35.5µM (no result: MARV entry inh, LASV entry inh)
O=c1c2c3nc4ccccc4nc3n(Cc3ccccc3)c2ncn1Cc1ccco1	Sm TGR inh 8.9µM, FMDV inh inconclusive
Cc1ccc(-n2cc(C(=O)Oc3ccc(F)cc3)c3ccccc3c2=O)cc1	LASV entry inh inconclusive, Sm TGR inh 35.5µM (no result: MARV entry inh)
COc1ccccc1N1CCN(CCn2c(=O)c3c(c4ccccc4n3C)n(C)c2=O)CC1	none (no result: MARV entry inh, LASV entry inh, Sm TGR inh)
Cc1nc(N2CCN(Cc3ccccc3)CC2)nc2c1C(=O)CCC2	MARV entry inh inconclusive, Sm TGR inh inconclusive, FMDV inh 25.1µM
Cc1ccc(C(=O)N[C@@H](C)CN2C3=NC[C@H](C)N3C[C@H]2Cc2ccc(O)cc2)cc1Br	Sm TGR inh 50.1µM (no result: VACV Venus inh, MARV entry inh, Vaccinia mCherry, LASV entry inh, FMDV inh)
COc1cccc(CN2CCOc3ccc(C(O)c4cccnc4)cc3C2)c1 (centres undefined)	none (no result: MARV entry inh, LASV entry inh, Sm TGR inh)
Cc1cc(C)c(S(=O)(=O)NCCc2sc3nc(-c4ccc(F)cc4)nn3c2C)c(C)c1	VACV Venus inh inconclusive (no result: MARV entry inh)
Nc1c(C(=O)NCc2ccco2)c2nc3ccccc3nc2n1Cc1ccc(F)cc1	MARV entry inh inconclusive, Sm TGR inh 11µM
O=C1CC(c2ccc(O)cc2)Oc2cc(O)cc(O)c21 (centres undefined)	none
Nc1c(C(=O)NCc2ccco2)c2nc3ccccc3nc2n1Cc1ccccc1	Sm TGR inh 28µM
COc1ccc(N2C(=O)[C@@H]3C[C@H]2CN3Cc2cccn2-c2ccc(Cl)cn2)c(C)c1	none (no result: MARV entry inh, LASV entry inh, Sm TGR inh)
CC(=O)C1=C(C)OC(N)=C(C#N)C1c1ccncc1 (centres undefined)	none (no result: Vaccinia mCherry)
CCOC(=O)[C@]12Cc3cc(C)ccc3[C@H]1N(Cc1ccccc1)C(=O)c1cc(F)c(F)cc12	FMDV inh 11.2µM (no result: MARV entry inh, LASV entry inh, Sm TGR inh)
Cc1ccc2c(c1)CN(CCNC(=O)c1cccc(Cn3cccn3)c1)CC(C)O2 (centres undefined)	none (no result: MARV entry inh, LASV entry inh, Sm TGR inh)
CCc1c(C)sc(NC(NC(C)=O)(C(=O)OC)C(F)(F)F)c1C#N (centres undefined)	LASV entry inh inconclusive, Sm TGR inh 50.1µM
Nc1c(C(=O)NCc2ccco2)c2nc3ccccc3nc2n1CCN1CCOCC1	MARV entry inh inconclusive, Sm TGR inh 25µM (no result: VACV Venus inh, Vaccinia mCherry)
COc1ccc([C@H]2C[C@H](c3ccc(C)cc3)Nc3nc(N)nn32)cc1	none (no result: VACV Venus inh, Vaccinia mCherry, LASV entry inh, Sm TGR inh, FMDV inh)
C/C=C/C(=O)OCC(=O)Nc1ccc(C)c(S(=O)(=O)N(C)C)c1	VACV Venus inh inconclusive, MARV entry inh inconclusive, Vaccinia mCherry inconclusive, LASV entry inh inconclusive, Sm TGR inh 44.7µM
CCC(=O)Nc1nnc(S(=O)(=O)N(C)Cc2ccco2)s1	Sm TGR inh 35.5µM (no result: MARV entry inh, LASV entry inh)
COc1ccc(O)c(C(=O)c2cnn(S(=O)(=O)c3ccc(C)cc3)c2)c1	Sm TGR inh 35.5µM (no result: VACV Venus inh, MARV entry inh, Vaccinia mCherry, LASV entry inh)
COc1ccc(CCn2c(N)c(C(=O)NCc3ccco3)c3nc4ccccc4nc32)cc1	MARV entry inh inconclusive, LASV entry inh inconclusive
O[C@H]1C[C@H](c2ccccc2)N(CC2CCCCC2)C[C@H]1n1cc(-c2ccc(F)cc2)nn1	none (no result: VACV Venus inh, MARV entry inh, Vaccinia mCherry, Sm TGR inh, FMDV inh)
CCOC(=O)c1c(CSc2ccccc2)n(C)c2cc(Br)c(O)c(CN(C)C)c12	MARV entry inh inconclusive, LASV entry inh inconclusive
Cc1ccc(-c2noc(CN(C(=O)c3ccc(C(C)(C)C)cc3)C(C)C)n2)cc1	none
COc1ccc(S(=O)(=O)CCC(=O)NCCc2ccc(S(N)(=O)=O)cc2)cc1	Sm TGR inh 39.8µM (no result: Vaccinia mCherry)
CC(=O)C1=C(C)N(Cc2ccccc2)C(=O)N[C@H]1c1ccco1	Sm TGR inh 18µM (no result: LASV entry inh)
COc1cc(=O)n2c(c1C(=O)NC(C)c1ccco1)CCN(C(=O)c1[nH]c(C)cc1C)CC2 (centres undefined)	none (no result: MARV entry inh, LASV entry inh, Sm TGR inh)
CSCc1ccc(C(=O)N2CCCC(Nc3ccc4c(c3)OCCO4)C2)o1 (centres undefined)	Sm TGR inh 28µM (no result: VACV Venus inh, MARV entry inh, Vaccinia mCherry, LASV entry inh)

Compound activity: PubChem BioAssay, National Center for Advancing Translational Sciences (NCATS)
